An excerpt weighted towards active compounds, which were near 4% of everything screened.
FGF22 binding = shifts melting point of recombinant human FGF22 | 340,000 tested, 1.5% active | activity (Tm shift, normalised), % at 9.99 µM | AID 651658 | recombinant FGF22 thermal shift, SYPRO orange fluorescence; percent of sucrose octasulfate shift, DMSO zero;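 active = mean Tm shift, scaled 0 neutral to 100 positive control, at about 1.3% or above, every replicate too, limit read from the data; inconclusive = no clear call, values can overlap the other calls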
ERAP1 inh = inhibitors of human ERAP1 aminopeptidase. Q9NZ08. recombinant ERAP1, Leu-AMC fluorescence, 60 min. 340,000 tested, 0.15% active. inhibition, % at 10.7 µM. AID 652197;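 active = mean replicate inhibition of at least 30%, or all replicates individually reaching that 30% level; inactive = mean below 30% and not every replicate reaching it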
RAD52 inh = RAD52 (human) annealing inhibition; recombinant RAD52 DNA annealing, FRET fluorescence; inhibition, % at 18.7 µM; 360,000 tested, 0.46% active;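 active = every replicate showing at least 50% inhibition; inconclusive = mean inhibition at least 50% but not in every replicate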
DENV2 CPE rescue = protects cells from dengue virus 2 cytopathic effect. AID 651640. DENV2-infected cells, cytopathic effect rescue, plate reader. 350,000 tested, 1.7% active. CPE inhibition, % at 9.99 µM; in the data active = CPE inhibition above about 20%, passing the limit was not always enough; inconclusive = no clear call, values can overlap the other calls; tested in BHK-21 cells
MLL AF4-AF9 inh = blocks AF4 peptide binding to human AF9; P42568; AlphaScreen, biotin-AF4 peptide binding to FLAG-AF9; inhibition, % at 10 µM; 350,000 tested, 0.47% active;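 active = every replicate reaching a set inhibition limit, whatever the replicate mean, cut at about 25% in these data; inconclusive = mean inhibition reaches that limit but some replicates miss it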
RAD52 DNA ctr = binds DNA, flagging false RAD52 inhibitor hits | shares compounds with RAD52 inh | Salmon sperm DNA/acridine orange FP displacement, DNA binding | AC50, µM | 1,000 tested, 8% active | AID 652128;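 active = fitted half-maximal concentration for signal loss at or below twice the highest dose tested, in every separate run, actives reach about 64 µM in these data; inconclusive = runs disagree, or flat partial signal loss, or poor fit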
Hits are given with their value; ! = not confirmed by another sample.

For O=C(Nc1cc(S(=O)(=O)N2CCCCC2)ccc1Cl)c1ccccc1NS(=O)(=O)c1ccc(F)cc1 the results were FGF22 binding inactive, ERAP1 inh inactive, RAD52 inh inactive, DENV2 CPE rescue inactive and MLL AF4-AF9 inh inactive.
O=C(CCCN1C(=O)/C(=C/c2cccs2)SC1=S)NNC(=O)c1cccnc1 was read as FGF22 binding inactive, ERAP1 inh inactive, RAD52 inh inactive, DENV2 CPE rescue inactive and MLL AF4-AF9 inh inactive.
`NC(=NCc1ccccc1)NN=Cc1ccnc2ccccc12` gave FGF22 binding inactive, ERAP1 inh inactive, RAD52 inh 64, DENV2 CPE rescue inactive, MLL AF4-AF9 inh 27 and RAD52 DNA ctr inactive.
For CC(=O)c1ccc(NCC2COc3ccccc3O2)c([N+](=O)[O-])c1 (stereo not drawn) the results were FGF22 binding inactive, ERAP1 inh inactive, RAD52 inh inactive, DENV2 CPE rescue inactive and MLL AF4-AF9 inh inactive.
Cc1ccsc1-c1cc2nc(NCCCN(C)C)n(C)c(=O)c2s1 was read as FGF22 binding inactive, ERAP1 inh inactive, RAD52 inh 58, DENV2 CPE rescue inactive, MLL AF4-AF9 inh inactive and RAD52 DNA ctr inactive.
`CCCn1c(=O)c2ccccc2n2c(SCC(=O)c3ccccc3)nnc12` gave FGF22 binding inactive, ERAP1 inh inactive, RAD52 inh inactive, DENV2 CPE rescue inactive and MLL AF4-AF9 inh inactive.
Screening CC(=O)N(C)C[C@H]1Oc2cc(C#Cc3cccnc3)ccc2S(=O)(=O)N([C@@H](C)CO)C[C@@H]1C returned FGF22 binding inactive, ERAP1 inh inactive, RAD52 inh inactive, DENV2 CPE rescue inactive and MLL AF4-AF9 inh inactive.
CCCCCCCCCCCCCCCC[N+](C)(C)CCl was read as FGF22 binding inactive, ERAP1 inh 88, RAD52 inh 88, DENV2 CPE rescue inactive, MLL AF4-AF9 inh inactive and RAD52 DNA ctr 31µM.
Screening CCCCCCCCCCOC(=O)Cn1c(COc2cccc(C)c2)[n+](C)c2ccccc21 returned FGF22 binding inactive, ERAP1 inh 30, RAD52 inh 80, DENV2 CPE rescue inactive, MLL AF4-AF9 inh inactive and RAD52 DNA ctr inconclusive.
For CCN1C(=O)CCN(C2CCCC2)c2nc(Nc3ccc(C(=O)NC4CCN(C)CC4)cc3OC)ncc21 the results were FGF22 binding inactive, RAD52 inh 63, DENV2 CPE rescue inactive, MLL AF4-AF9 inh inactive and RAD52 DNA ctr inactive.
Screening CN(C)CCNC(=O)c1cccc2nc3cccc(F)c3nc12 returned FGF22 binding inactive, ERAP1 inh inactive, RAD52 inh 97.4, DENV2 CPE rescue inactive, MLL AF4-AF9 inh inactive and RAD52 DNA ctr 17.9µM.
For CCN1CCN(Cc2ccc(NC(=O)c3cc(NC(=O)c4ccno4)cc(OC)c3)cc2C(F)(F)F)CC1 the results were FGF22 binding inactive, ERAP1 inh inactive, RAD52 inh 57!, DENV2 CPE rescue inactive, MLL AF4-AF9 inh inactive and RAD52 DNA ctr inactive.
CC(C)NC(=O)N(C)C[C@@H]1Oc2ccc(NC(=O)Cn3cnnn3)cc2CC(=O)N([C@@H](C)CO)C[C@H]1C was read as FGF22 binding inactive, ERAP1 inh inactive, RAD52 inh inactive, DENV2 CPE rescue inactive and MLL AF4-AF9 inh inactive.
`CC(C)C(=O)Nc1ccc2c(c1)C(=O)N(C)[C@@H]1CC[C@H](CC(=O)N[C@@H](C)c3ccccc3)O[C@H]1CO2` gave FGF22 binding inactive and DENV2 CPE rescue inactive.
For CN(C)CCCOc1ccc(-c2cc3nc(NCc4cccnc4)n(C)c(=O)c3s2)cn1 the results were FGF22 binding inactive, ERAP1 inh inactive, RAD52 inh 60, DENV2 CPE rescue inactive, MLL AF4-AF9 inh inactive and RAD52 DNA ctr inactive.
Screening CC(C)NC(=O)N1[C@H](CO)[C@H](c2ccccc2)C12CN(C(=O)CN(C)C)C2 returned FGF22 binding inactive, ERAP1 inh inactive, RAD52 inh inactive, DENV2 CPE rescue inactive and MLL AF4-AF9 inh inactive.
`COc1cccc2sc3cc(NCCCN4CCOCC4)ccc3c(=O)c12` gave FGF22 binding inactive, ERAP1 inh inactive, RAD52 inh 62, DENV2 CPE rescue inactive and RAD52 DNA ctr inactive.
CCCNC(=O)C[C@@H]1CC[C@@H]2[C@@H](COc3ccc(NC(=O)c4ccc(C(F)(F)F)cc4)cc3C(=O)N2C)O1 was read as MLL AF4-AF9 inh inactive.
For CCN(CC)CCCNC(=O)c1[nH]c2ccccc2c1Sc1ccc(Cl)cc1 the results were FGF22 binding inactive, ERAP1 inh inactive, RAD52 inh 70, DENV2 CPE rescue inactive, MLL AF4-AF9 inh inactive and RAD52 DNA ctr inactive.
Screening CN1CCN(CCCN2c3ccccc3Sc3ccc(Cl)cc32)CC1 returned FGF22 binding inactive, ERAP1 inh inactive, RAD52 inh 79.4, DENV2 CPE rescue inactive, MLL AF4-AF9 inh 35.6 and RAD52 DNA ctr inactive.
`CN(C)CCCNc1nc2cc(-c3cccc(Cl)c3)sc2c(=O)n1C` gave FGF22 binding inactive, ERAP1 inh inactive, RAD52 inh 89, DENV2 CPE rescue inactive, MLL AF4-AF9 inh inactive and RAD52 DNA ctr inactive.
For O=C(C[C@@H]1CC[C@@H]2[C@H](COC[C@@H](O)CN2C(=O)c2ccccc2)O1)Nc1ccccc1 the results were FGF22 binding inactive and DENV2 CPE rescue inactive.
CCN(CC)CCN(C(=O)c1ccc(C(=O)c2ccccc2)cc1)c1nc2c(OC)cccc2s1 was read as FGF22 binding inactive, ERAP1 inh inactive, RAD52 inh 61, DENV2 CPE rescue inactive, MLL AF4-AF9 inh 27 and RAD52 DNA ctr inactive.
`C[C@@H]1CN([C@H](C)CO)C(=O)c2cc(NS(=O)(=O)c3ccc(Cl)cc3)ccc2O[C@@H](C)CCCCO[C@H]1CN(C)S(=O)(=O)c1ccc(F)cc1` gave ERAP1 inh inactive, RAD52 inh inactive, DENV2 CPE rescue inactive and MLL AF4-AF9 inh inactive.
For COc1ccc(OC)c(Nc2nc(NCCCN(C)C)nc(N)c2[N+](=O)[O-])c1 the results were FGF22 binding inactive, ERAP1 inh inactive, RAD52 inh 95, DENV2 CPE rescue inactive, MLL AF4-AF9 inh inactive and RAD52 DNA ctr inactive.
O=C(C[C@@H]1C=C[C@H](NC(=O)Nc2ccccc2)[C@@H](CO)O1)NCc1cccc(F)c1 was read as FGF22 binding inactive, ERAP1 inh inactive, RAD52 inh inactive, DENV2 CPE rescue inactive and MLL AF4-AF9 inh inactive.
`COc1cc(C(=O)N2CCC(N3CCN(C)CC3)CC2)ccc1Nc1ncc2c(n1)N(C)c1ccccc1C(=O)N2C` gave FGF22 binding inactive, ERAP1 inh inactive, RAD52 inh 77, DENV2 CPE rescue inactive, MLL AF4-AF9 inh inactive and RAD52 DNA ctr inactive.
O=C(N[C@@H]1C=C[C@H](CC(=O)N2CCOCC2)O[C@H]1CO)c1cccc(F)c1 was read as FGF22 binding inactive, ERAP1 inh inactive, RAD52 inh inactive, DENV2 CPE rescue inconclusive and MLL AF4-AF9 inh inactive.
`CC(C)CC#Cc1ccc([C@H]2[C@H](CO)N3CCCCN(S(=O)(=O)Cc4ccccc4)C[C@@H]23)cc1` gave FGF22 binding inactive, ERAP1 inh inactive, RAD52 inh inactive, DENV2 CPE rescue inactive and MLL AF4-AF9 inh inactive.
Screening COc1ccc(OCC(=O)N/N=C/c2ccncc2)cc1 returned FGF22 binding inactive, ERAP1 inh inactive, RAD52 inh inactive, DENV2 CPE rescue inactive and MLL AF4-AF9 inh inactive.
